Shown is part of a subset that was picked to be rich in hits.
Ecoli WT expand = blocks growth of wild type E. coli BW25113; OD600 absorbance; growth inhibition, % at 100 µM; hit rate 0.15% among 98,000; AID 710;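 active means growth inhibition above about 50% at one test dose, limit read from the data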;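 further: growth measured after 20 h incubation at 37 °C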
Mac1 fbg enh = CD11b/CD18-fibrinogen binding enhancement | P05107+P11215 | AID 1499 | hit rate 0.07% among 93,000 | K562 CD11b/CD18 adhesion to fibrinogen, ATPlite luminescence | activation, % at 10 µM;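 active means 10 µM primary screen giving 50% or more activity, confirmed by 40% or more on retest at that dose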
Cav3 T inh = blocks human Cav3.2 T-type calcium channel | O95180 | hit rate 4% among 100,000 | B-score at 10 µM | Cav3.2-expressing cells, Fluo-4 calcium fluorescence FDSS; hits give low values;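 active means single-dose well whose peak fluorescence ratio is a statistical outlier from its plate by either plate-standardised score or position-corrected B-score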
Mac1 fbg inh = CD11b/CD18-fibrinogen binding inhibition; inhibition, % at 10 µM; K562 CD11b/CD18 adhesion to fibrinogen, ATPlite luminescence; Mn2+ added to activate the integrin; P05107+P11215; AID 1497; hit rate 0.54% among 93,000;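 active means primary inhibition of 50% or more at 10 µM, then 40% or more on retest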
* marks the source's active call; other numbers are inactive results; . = not tested or not shown.

SMILES	Ecoli WT expand	Mac1 fbg enh	Cav3 T inh	Mac1 fbg inh
CC(C)(C)N1OC2CC1c1nc3ccccc3n1C2 (centres undefined)	.	.	0.0032	.
Cc1ccc(NCc2nnc(SCC(=O)Nc3ccccc3)n2CC2CCCO2)c(C)c1 (centres undefined)	3	-1	-4.5*	5
COc1ccc(NCc2nnc(SCC(=O)NCc3ccco3)n2-c2ccccc2OC)cc1	.	.	0.94	.
c1ccc(C2=NNC(=NC3CC3)SC2)cc1	16	.	0.86	.
O=c1ncc(F)c[nH]1	.	.	-0.84	.
Cn1c(SCc2c(Cl)cccc2Cl)nc(C(F)(F)F)cc1=O	-8	-3	-0.76	-9
CCC(C)(C)NC(=O)C(c1cccc(OC)c1)N(C(=O)c1ccn[nH]1)c1cccc(OC)c1 (centres undefined)	10	0	-5.1*	6
CN(C)S(=O)(=O)c1ccc(Nc2ccc(-c3ccc4c(c3)OCCO4)nn2)cc1	5	.	0.055	.
CC(C)OC(=O)c1cccnc1SCC(=O)N(C)c1ccccc1	-3	-2	-0.7	-18
O=[N+]([O-])c1ccc(N/N=C/c2cn(Cc3ccc(F)cc3)c3ccccc23)nc1	.	73	.	5
Clc1ccc(OCc2nnc(SCc3nnc(-c4ccccc4)o3)o2)c(Cl)c1	-11	2	-6.1*	2
c1csc(-c2csc3nc(CN4CCOCC4)nc(NCc4ccc5c(c4)OCO5)c23)c1	-27	2	-7.6*	-6
C[C@H](NC(=O)c1nc[nH]c1C(=O)N1CCc2ccccc2C1)C(=O)OCc1ccccc1	.	.	0.18	.
C[C@@H](O)[C@H]1C(=O)N2C(C(=O)O)=C(S[C@@H]3CN[C@H](C(=O)N(C)C)C3)[C@H](C)[C@H]12	.	.	0.2	.
Cn1c(=O)cc(N)n(Cc2ccccc2)c1=O	.	.	1.6	.
Nc1ccccc1C#Cc1cnccn1	.	.	0.75	.
O=C(c1nnc(Cc2ccc(Cl)cc2)o1)N1CCc2ccccc2C1	.	.	-5.7*	.
CC(C)c1nc(NCC2CCCO2)c(C#N)c2c1COC(C)(C)C2 (centres undefined)	4	5	-3.5*	-30
O=C1Nc2ccccc2/C1=N/c1sc2c(c1C(=O)NCCc1ccccc1)CCCC2	-5	0	.	-6
CC1CCc2cccc3c2N1c1cc(C#N)c(C#N)cc1O3 (centres undefined)	-7	.	-3.6*	.
COC(C/C=C/C(=O)[C@H](C)OCc1ccccc1)OC	.	.	1.8	.
CC(=O)C1=C(C)N(Cc2ccccc2)C(=O)N[C@H]1c1ccco1	.	.	0.24	.
Cc1cc2ncn(C(=O)N3CCCCCC3)c2cc1C	.	.	0.87	.
CC(O)(CC(=O)O)CC(=O)O	.	.	-0.0021	.
CC1(C)CC(n2c(NCCO)nc3c(c2=O)C2(CCCC2)Cc2ccccc2-3)CCO1 (centres undefined)	0	3	-4.3*	2
SMILES	Ecoli WT expand	Mac1 fbg enh	Cav3 T inh	Mac1 fbg inh
O=C(CSc1nc(N2CCCCC2)nc(N2CCCCC2)n1)c1ccccc1	-6	2	-4.2*	8
C=CCn1c(CSCc2ccc(C)cc2)nnc1SCC(=O)NCc1ccccc1	1	-3	-3.6*	13
C=CCc1ccc(OCC(O)CO)c(OC)c1 (centres undefined)	2	-1	.	-8
O=C(NCc1ccccc1)c1c(O)c2cccc3c2n(c1=O)CCC3	-13	-1	-2.3	8
O=C(CN1CCN(c2ncccn2)CC1)NCCC1=CCCCC1	2	.	0.28	.
CCc1ccc2nc(N3C(=O)C(O)=C(C(=O)c4ccco4)C3c3cccs3)sc2c1 (centres undefined)	-14	.	-4.3*	.
CCOc1ccccc1NC(=S)N(Cc1cc2ccc(C)cc2[nH]c1=O)CC1CCCN1CC (centres undefined)	.	0	.	21
Cc1ccc2cccnc2c1NC(=S)NC(=O)c1ccccc1	4	0	0.35	4
Cc1oc(-c2cccc(Cl)c2)nc1CN1CCC(C(=O)NCc2ccco2)CC1	10	-1	-4.3*	6
COc1ccc(C(=O)Nc2oc(-c3ccccc3)c(-c3ccccc3)c2C#N)cc1	-17	.	-7*	.
CCOC(=O)Cc1csc(NC(=O)CCCCCN2C(=O)c3cccc4cccc(c34)C2=O)n1	.	.	1.2	.
CCOC(=O)C1=C(Cc2ccc(C)cc2)C(=O)c2ccccc2C1=O	-18	-7	-2.8	90*
C[C@]1(C(=O)NCc2cc(F)cc(C(F)(F)F)c2)C=C[C@@H](Cc2ccccc2)N1C(=O)c1ccccc1	.	.	-2.7	.
CN(C(=O)COC(=O)c1ccc(Cl)cc1N)C1CCS(=O)(=O)C1 (centres undefined)	3	-3	-0.23	11
Cn1nnc(NC(=O)c2ccc3ccccc3c2)n1	.	.	0.88	.
O=C(NCCCN1CCCC1=O)c1ccccc1NS(=O)(=O)c1ccc(Br)cc1	2	2	0.98	-10
N#Cc1c(-c2ccccc2)nc(-c2ccccc2)[nH]c1=O	-8	-4	-1.2	52*
CCCNC(=O)N1C2=NC(C(=O)OC)=C(C(=O)OC)[C@@H]3N(Cc4ccccc4)c4ccccc4[C@]23C[C@H]1CO	.	.	-1.3	.
CCN(CC)S(=O)(=O)c1ccc(NCc2ccccc2)nc1	1	3	0.2	-6
CCOC(=O)C1=NN(C(=O)Nc2cccc(C(F)(F)F)c2)C2C(=O)N(c3cccc(C(F)(F)F)c3)C(=O)C12 (centres undefined)	-4	-4	-5.7*	-13
Cc1nn(-c2ccccc2)c(Cl)c1C(=O)N(C)c1nc(-c2ccc(F)cc2)cs1	.	1	.	-23
CCn1cc(C(=O)N[C@H](C)c2ccccc2)c(=O)c2cc(F)c(N3CCN(C)CC3)cc21	1	-4	1.1	0
O=C1c2ccccc2NC(c2ccc(Cl)cc2Cl)N1Cc1ccccc1 (centres undefined)	-17	4	-5.3*	-21
Cc1oc(-c2ccc(Cl)cc2)nc1CN1CCCC(C(=O)NCc2cccnc2)C1 (centres undefined)	-1	-10	1.6	84*
CC1(c2ccc(Cl)c(Cl)c2)NC(=S)N2C1NC(=S)N2c1ccccc1 (centres undefined)	9	2	-5.4*	-13
SMILES	Ecoli WT expand	Mac1 fbg enh	Cav3 T inh	Mac1 fbg inh
COc1ccc(N(C)S(=O)(=O)c2cccc3cccnc23)c(OC)c1	7	54*	-0.053	-2
Cc1ccc(SCc2ccc(C(=O)NCc3ccncc3)cc2)cc1	-10	.	-0.19	.
Cc1ccc(CSc2nc3c(c(N(C)C)n2)CCCC3)cc1	6	-6	-1.7	44
c1coc(CNc2nc3nonc3nc2NCc2ccco2)c1	13	-3	-3.2	62*
C(/C=C/C=C/Nc1ccccc1)=Nc1ccccc1	1	1	-5*	14
Cc1ccc(NC(=O)CCSCCC(=O)Nc2ccc(C)c(C)c2)cc1C	-3	.	-6.8*	.
CC(C)c1ccc(NC(=S)NCc2cccs2)cc1	6	-3	-6.3*	-7
CCc1ccc(C2CC(=O)NC(SCC(=O)OC(C)C)=C2C#N)cc1 (centres undefined)	-8	1	-8.4*	1
COc1cccc(Oc2cncnc2-c2ccc(OC)cc2O)c1	-4	1	-3.9*	2
Cc1cccc(-c2nc(CN3CCCC(C(=O)NC4CCCCC4)C3)c(C)o2)c1 (centres undefined)	9	.	-5.1*	.
CCN(CC)S(=O)(=O)c1cccc(-c2nnc(SC(C)C(=O)NCCC3=CCCCC3)o2)c1 (centres undefined)	-15	.	-2.9*	.
CCOC(=O)Cn1nnnc1CN(CCc1ccccc1)Cc1cc2cc(CC)ccc2[nH]c1=O	-9	1	-4.4*	7
